These results are taken from PubChem BioAssay AID589 (National Center for Advancing Translational Sciences (NCATS), 2007).

Out of some 59,000 compounds screened, about 6,200 (11%) were called active. Another 9% or so got no clear call; they are omitted. No stated cut-off is given here; in the data, active means max dye-equivalent concentration above about 10 nM; inconclusive means mostly about 1.1 nM to 9.6 nM; inactive means weaker than that. This excerpt belongs to a sample that is enriched for actives.

A short description of the assay: qHTS Assay for Spectroscopic Profiling in 4-MU Spectral Region. The following applies: compound autofluorescence, 340/450 nm, 4-MU equivalents; hits give high values. Summed up:
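Compounds in 100 mM Tris, pH 8.0, incubated 15 min at room temperature, then fluorescence read at 340 nm excitation/450 nm emission. Signal converted to 4-MU dye-equivalent concentration using an on-plate six-point 4-MU standard curve.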
Consider `O=C(c1cccc2ccccc12)N1CCN(c2ccccc2F)CC1`, for which the max dye-equivalent concentration entry is “inactive”.
For `CCCn1nnc2sc3c(c2c1=O)CCC(C)C3` (stereo not drawn) the value was 33 nM (active); for `CCCCCN(C(=O)NC(=O)Nc1ccccc1C)S(C)(=O)=O`, “inactive”; for `COc1ccc(CCNC(=O)C2CCN(c3nn4c(=O)cc(C)nc4s3)CC2)cc1OC`, “inactive”.
For `CC(=O)OCc1cc2cc(C)ccc2[nH]c1=O` the value was “inactive”; for `CCCCOC(=O)c1[nH]c(C)c(C(=O)OC)c1C`, 360 nM (active); for `O=C(Nc1ncc2c(n1)CC(c1ccco1)CC2=O)c1ccc(Cl)cc1` (stereo not drawn), “inactive”.
Under `O=C(c1csnn1)N1CCC[C@@]2(CCN(c3cccc(-c4ccccc4)c3)C2)C1` stands “inactive”.
For `c1cncc(-c2nc(N3CCNCC3)c3ccccc3n2)c1`, the max dye-equivalent concentration entry is “inactive”.
For `Cc1c(S(=O)(=O)O)ccc(N=Nc2c(O)c(C(=O)O)cc3ccccc23)c1Cl` the value was 11 nM (active).
On to `COc1ccccc1C(=O)NCCn1cc(SCC(=O)NCc2ccco2)c2ccccc21`, for which the max dye-equivalent concentration entry is “inactive”.
Under `CN(CCc1ccccn1)S(=O)(=O)c1ccc2c3c(cccc13)C(=O)N2` stands 790 nM (active).
Under `c1ccc(CSc2nnc(-c3ccco3)n2Cc2ccccc2)cc1` stands “inactive”; under `c1ccc(CNc2ncncc2-c2cccnc2)cc1`, “inactive”.
Under `C=CCn1c(COc2cccc3cccnc23)nnc1SCC(=O)OC` stands “inactive”; under `COCCCNC(=O)CSc1nc2ccc(N3CCOCC3)cc2c(=O)n1CCc1ccccc1`, 54 nM (active).
In the case of `COc1ccc2c(c1OC)C(=O)OC2c1c(O)nc(SC)n(-c2ccccc2)c1=O` (stereo not drawn), the max dye-equivalent concentration entry was “inactive”.
For `CCOC(=O)c1sc(NC(=S)n2cc(C)cn2)c(C(=O)OCC)c1C` the value was “inactive”; for `CCCc1nnc(NC(=O)c2cc(OC)cc(OC)c2)s1`, “inactive”.
Consider `CCOC(=O)N1CCN(C(=O)C2CCN(S(C)(=O)=O)CC2)CC1`, for which the max dye-equivalent concentration result is “inactive”.
For `CN(C)CCCNc1c2c(c(C#N)c3nc4ccccc4n13)CCC2`, the max dye-equivalent concentration is 98 nM (active).
For `CCCCN(C)Cc1c(C)[nH]c2ccc(Cl)cc2c1=O` the value was “inactive”; for `O=S(=O)(NCc1cccnc1)c1ccc(Br)s1`, “inactive”; for `C[C@@H]1CC[C@H]2[C@H](C)[C@H]3[C@H](C[C@H]4[C@@H]5CC=C6C[C@@H](O)CC[C@@]6(C)[C@@H]5C[C@@H](O)[C@]34C)N2C1`, “inactive”.
On to `Cc1nc(NCc2ccccc2)c(C(N)=O)c2c1COC(C)(C)C2`, for which the max dye-equivalent concentration was 100 nM (active).
For `CCCC(NC(=O)c1ccccc1)c1nc2ccccc2n1Cc1ccc(C(=O)OC)o1` (stereo not drawn) the value was “inactive”.
For the compound `CCc1nc(N2CCN(c3nc(C)cc(C)n3)CC2)c2oc3ccccc3c2n1`, the max dye-equivalent concentration entry is “inactive”.
Under `COc1ccccc1CNC(=O)CCCn1c(=O)c2ccccc2n(CC(=O)NC2CCCC2)c1=O` stands “inactive”.
Under `COc1cccc(N(CC(=O)NC2CCCC2)C(=O)Cn2nnc(-c3ccc(C)cc3)n2)c1` stands “inactive”; under `CCCCOc1ccccc1/C=c1/sc2nc(-c3oc4ccccc4c3C)nn2c1=O`, “inactive”.
On to `CCN1CCN(c2ncnc3c2oc2nc(C)c4c(c23)CC(C)(C)OC4)CC1`, for which the max dye-equivalent concentration entry was “inactive”.
In the case of `Cc1cc(NC(=O)c2cc(-c3cccs3)on2)nn1Cc1ccc(Cl)cc1`, the max dye-equivalent concentration result was “inactive”.
Under `CCS(=O)(=O)N1CCCC(C(=O)NCc2ccc(C)cc2)C1` (stereo not drawn) stands “inactive”; under `CCCCC(=O)N1CC2(C)CN(C(=O)CCCC)CC(C)(C1)C2=O`, “inactive”; under `CC(C)Cn1c(CCC(=O)O)ccc1-c1cccs1`, 350 nM (active).
Take `O=C(Nc1nn(Cc2ccccc2F)cc1Br)c1cccs1`: the max dye-equivalent concentration entry is “inactive”.
Under `COCCn1nnnc1C(c1cc2ccc(OC)cc2[nH]c1=O)N1CCc2ccccc2C1` (stereo not drawn) stands 17 nM (active); under `NC[C@@H]1O[C@H](O[C@@H]2[C@H](O[C@@H]3O[C@H](CO)[C@@H](COC[C@H]4O[C@@H](CN)[C@@H](O)[C@@H](O)[C@@H]4N)[C@@H]3O)[C@@H](O)[C@@H](N)C[C@H]2N)[C@@H](N)[C@H](O)[C@@H]1O`, “inactive”; under `CCOC(=O)CSc1nnc(CNC(=O)c2cccs2)n1-c1ccccc1`, “inactive”.
For the compound `N#CC(C(=O)c1ccc(S(=O)(=O)N2CCCCCC2)cc1)c1nc2ccccc2[nH]1` (stereo not drawn), the max dye-equivalent concentration was 24 nM (active).
For `c1csc(CN2CCN(Cc3cccs3)C2c2cccs2)c1` the value was “inactive”; for `O=C(CSc1nc(-c2ccco2)cc(C(F)(F)F)n1)NCc1cccs1`, “inactive”.
For `O=C(CC1NCCNC1=O)Nc1ccc(Oc2ccccc2)cc1` (stereo not drawn), the max dye-equivalent concentration result was “inactive”.
For `COc1ccc2oc(=O)c(C(=O)N3CCN(c4ccccc4F)CC3)cc2c1` the value was 39 nM (active).
`COCCCN1C(=O)C(=O)/C(=C(/O)c2ccc3c(c2)CC(C)O3)C1c1cccnc1` (stereo not drawn): the max dye-equivalent concentration entry is “inactive”.
Take `COc1ccccc1NC(=O)c1ccc(C)s1`: the max dye-equivalent concentration result is “inactive”.
For `CCOC(=O)N1CCN(CC(=O)Nc2cc(C)nn2-c2nc3ccccc3s2)CC1` the value was “inactive”.
For the compound `CC(C)NC(=O)N1CCCC2(CCN(C(=O)c3cccn3C)CC2)C1`, the max dye-equivalent concentration result is “inactive”.
Under `COc1ccc(-n2ncc3c(N4CCCc5ccccc54)ncnc32)cc1` stands 39 nM (active); under `Oc1ccccc1CNCc1ccccc1O`, “inactive”; under `Cc1cccc2nc(CNc3ccc(F)cc3)cn12`, “inactive”.
For `COC(=O)c1cccc(NC(=O)CN2CCC(NC(=O)c3cc(OC)c(OC)c(OC)c3)CC2)c1` the value was “inactive”; for `COc1ccc2[nH]cc(CCNc3cc(-c4ccccc4CN(C)C)ncn3)c2c1`, “inactive”.
